{"source": "paper PMC5913336", "about": "“True equilibrium measurement of transcription factor-DNA binding affinities using automated polarization microscopy”", "note": "pKd: −log10 of the molar value.", "data": [{"target": "T1, Slp1-FL (Drosophila melanogaster, UniProt P32030)", "T1 sequence": "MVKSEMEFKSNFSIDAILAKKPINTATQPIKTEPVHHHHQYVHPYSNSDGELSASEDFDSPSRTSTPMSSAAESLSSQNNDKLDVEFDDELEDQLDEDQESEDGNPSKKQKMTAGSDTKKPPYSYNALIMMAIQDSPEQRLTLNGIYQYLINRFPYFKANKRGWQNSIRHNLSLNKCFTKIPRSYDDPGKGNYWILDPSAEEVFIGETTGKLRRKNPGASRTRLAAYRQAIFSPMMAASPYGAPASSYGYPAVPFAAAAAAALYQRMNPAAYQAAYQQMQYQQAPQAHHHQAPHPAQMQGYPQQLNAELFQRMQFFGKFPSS", "experiment": "FP; 33 mM phosphate pH 7.0, 90 mM NaCl, 0.01% Tween 20, 0.1 mM DTT, 0.5% agarose; room temperature", "details": "tags: N-GST (pGEX-6P-1, kept); dsDNA, one strand shown", "values": [{"sequence": "ACGTCTTTACACTTA", "binding signal": "68.8 Kd / Kd of best base at the position"}, {"sequence": "ACGTGTTTACAATTA", "binding signal": "2.79 Kd / Kd of best base at the position"}, {"sequence": "ATGTGTTTACACTTA", "binding signal": "1.95 Kd / Kd of best base at the position"}, {"sequence": "ACGTGTTTTCACTTA", "binding signal": "13 Kd / Kd of best base at the position"}, {"sequence": "ACGTGTTTACACTGA", "binding signal": "1.18 Kd / Kd of best base at the position"}, {"sequence": "ACGGGTTTACACTTA", "binding signal": "20.1 Kd / Kd of best base at the position"}, {"sequence": "ACGCGTTTACACTTA", "binding signal": "14.2 Kd / Kd of best base at the position"}, {"sequence": "ACGTGTTCACACTTA", "binding signal": "37.4 Kd / Kd of best base at the position"}, {"sequence": "ACGTGTTTACACCTA", "binding signal": "2.68 Kd / Kd of best base at the position"}, {"sequence": "ACGTGTTTATACTTA", "binding signal": "2.63 Kd / Kd of best base at the position"}, {"sequence": "ACGTGTTGACACTTA", "binding signal": "5.44 Kd / Kd of best base at the position"}, {"sequence": "ACGTGTTTCCACTTA", "binding signal": "15.2 Kd / Kd of best base at the position"}, {"sequence": "ACCTGTTTACACTTA", "binding signal": "3.03 Kd / Kd of best base at the position"}, {"sequence": "ACGTGTTTACTCTTA", "binding signal": "2.44 Kd / Kd of best base at the position"}, {"sequence": "ACGTGCTTACACTTA", "binding signal": "16.8 Kd / Kd of best base at the position"}, {"sequence": "ACGTGTTTACACTTG", "binding signal": "1.73 Kd / Kd of best base at the position"}, {"sequence": "AAGTGTTTACACTTA", "binding signal": "8.32 Kd / Kd of best base at the position"}, {"sequence": "ACGTGTTTACCCTTA", "binding signal": "2.19 Kd / Kd of best base at the position"}, {"sequence": "ACGTGTTTACACGTA", "binding signal": "2.9 Kd / Kd of best base at the position"}, {"sequence": "GCGTGTTTACACTTA", "binding signal": "1.21 Kd / Kd of best base at the position"}, {"sequence": "ACGTGTATACACTTA", "binding signal": "19.4 Kd / Kd of best base at the position"}, {"sequence": "ACGTGTTTACAGTTA", "binding signal": "2.11 Kd / Kd of best base at the position"}, {"sequence": "ACGTGTTTACACTCA", "binding signal": "3.73 Kd / Kd of best base at the position"}, {"sequence": "ACGTATTTACACTTA", "binding signal": "3.26 Kd / Kd of best base at the position"}, {"sequence": "ACGTGTTTACACTTA", "pKd": "~7.77"}, {"sequence": "ACGTGTTTACGCTTA", "binding signal": "1.83 Kd / Kd of best base at the position"}, {"sequence": "ACGTTTTTACACTTA", "binding signal": "21.2 Kd / Kd of best base at the position"}, {"sequence": "ACGTGTTTAAACTTA", "binding signal": "44.8 Kd / Kd of best base at the position"}, {"sequence": "ACGTGTTTACACTTC", "binding signal": "1.33 Kd / Kd of best base at the position"}, {"sequence": "ACGTGTTTACACTTT", "binding signal": "1.35 Kd / Kd of best base at the position"}, {"sequence": "ACGTGATTACACTTA", "binding signal": "19 Kd / Kd of best base at the position"}, {"sequence": "ACGTGTTTAGACTTA", "binding signal": "19.7 Kd / Kd of best base at the position"}, {"sequence": "AGGTGTTTACACTTA", "binding signal": "1.71 Kd / Kd of best base at the position"}, {"sequence": "ACGTGTTTACACTAA", "binding signal": "10.7 Kd / Kd of best base at the position"}, {"sequence": "ACGTGTTTACACATA", "binding signal": "9.38 Kd / Kd of best base at the position"}, {"sequence": "ACGAGTTTACACTTA", "binding signal": "30.1 Kd / Kd of best base at the position"}, {"sequence": "ACGTGTGTACACTTA", "binding signal": "7.74 Kd / Kd of best base at the position"}, {"sequence": "CCGTGTTTACACTTA", "binding signal": "1.25 Kd / Kd of best base at the position"}, {"sequence": "TCGTGTTTACACTTA", "binding signal": "1.19 Kd / Kd of best base at the position"}]}]}
